The full data set covers some 8,800 targets. This sample favours those with a hit. About 0.5% of all pairs of compound and target were hits.
What was measured:
Test in all cases: log2 fold change, soluble protein after heating vs DMSO (PISA); higher = thermal stabilisation; K562 lysate, 10 uM; active = over 0.2 and 3.5 SD of the protein, either way, in both replicates (recomputed)
alvocidib = compound: CN1CC[C@H](c2c(O)cc(O)c3c(=O)cc(-c4ccccc4Cl)oc23)[C@H](O)C1 [alvocidib]
Summary of the method: (§1)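 To prepare the extract, K562 pellets were dounce-homogenised in PBS pH 7.4 with 1 mM MgCl2, giving crude material at 1 mg/mL protein. This was treated with 10 μM compound for 30 min, then heated in aliquots for 3 min over 48°C-58°C before pooling and addition of NP-40 to 0.5% at 4°C. Centrifugation at 21,000xg for 90 min left soluble protein in the supernatant, which TMTpro 16plex LC-MS/MS quantified with equalised channel sums. Results are log-two fold changes in thermal stability compared with solvent controls, from duplicates.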

Tubastatin A = compound: CN1CCc2c(c3ccccc3n2Cc2ccc(C(=O)NO)cc2)C1 [Tubastatin A]
Summary of the method: as §1

[1] = compound: CNC(=O)C1=CC=CC=C1NC2=NC(=NC=C2Cl)NC3=C(C=C(C=C3)N4CCOCC4)OC
Summary of the method: as §1

defactinib = compound: CNC(=O)c1ccc(Nc2ncc(C(F)(F)F)c(NCc3nccnc3N(C)S(C)(=O)=O)n2)cc1 [defactinib]
Summary of the method: as §1

[2] = compound: CNc1nc(-c2ccc3c(N)n[nH]c3c2)cc(N2C[C@@H](C(=O)NC3CCCCC3)CC[C@H]2C)n1
Summary of the method: as §1

encorafenib = compound: COC(=O)N[C@@H](C)CNc1nccc(-c2cn(C(C)C)nc2-c2cc(Cl)cc(NS(C)(=O)=O)c2F)n1 [encorafenib]
Summary of the method: as §1

[3] = compound: COC(=O)[C@H](CCSC)NC(=O)C1=C(C=C(C=C1)NC[C@H](CS)N)C2=CC=CC=C2
Summary of the method: as §1

alisertib = compound: COc1cc(Nc2ncc3c(n2)-c2ccc(Cl)cc2C(c2c(F)cccc2OC)=NC3)ccc1C(=O)O [alisertib]
Summary of the method: as §1

[4] = compound: COc1cc2nc(-c3cc(F)ccc3O)nc(N[C@@H]3CNC[C@H]3C(C)(C)O)c2cc1OC
Summary of the method: as §1

gefitinib = compound: COc1cc2ncnc(Nc3ccc(F)c(Cl)c3)c2cc1OCCCN1CCOCC1 [gefitinib]
Summary of the method: as §1

lapatinib = compound: CS(=O)(=O)CCNCc1ccc(-c2ccc3ncnc(Nc4ccc(OCc5cccc(F)c5)c(Cl)c4)c3c2)o1 [lapatinib]
Summary of the method: as §1

pictilisib = compound: CS(=O)(=O)N1CCN(Cc2cc3nc(-c4cccc5[nH]ncc45)nc(N4CCOCC4)c3s2)CC1 [pictilisib]
Summary of the method: as §1

crizotinib = compound: C[C@@H](Oc1cc(-c2cnn(C3CCNCC3)c2)cnc1N)c1c(Cl)ccc(F)c1Cl [crizotinib]
Summary of the method: as §1

[5] = compound: C[C@H](C1=CC=C(C=C1)C(=O)NC2=C3C=CNC3=NC=C2)N
Summary of the method: as §1

duvelisib = compound: C[C@H](Nc1ncnc2nc[nH]c12)c1cc2cccc(Cl)c2c(=O)n1-c1ccccc1 [duvelisib]
Summary of the method: as §1

gandotinib = compound: Cc1cc(Nc2cc(CN3CCOCC3)c3nc(C)c(Cc4ccc(Cl)cc4F)n3n2)n[nH]1 [gandotinib]
Summary of the method: as §1

tozasertib = compound: Cc1cc(Nc2cc(N3CCN(C)CC3)nc(Sc3ccc(NC(=O)C4CC4)cc3)n2)n[nH]1 [tozasertib]
Summary of the method: as §1

doramapimod = compound: Cc1ccc(-n2nc(C(C)(C)C)cc2NC(=O)Nc2ccc(OCCN3CCOCC3)c3ccccc23)cc1 [doramapimod]
Summary of the method: as §1

bafetinib = compound: Cc1ccc(NC(=O)c2ccc(CN3CC[C@H](N(C)C)C3)c(C(F)(F)F)c2)cc1Nc1nccc(-c2cncnc2)n1 [bafetinib]
Summary of the method: as §1

[6] = compound: Cc1cccc(CC(=O)N2CCc3c2ccc(-c2cn(C)c4ncnc(N)c24)c3F)n1
Summary of the method: as §1

Measured: log2 fold change

UQCRC2 (UniProt P22695)
inactive: alvocidib -0.005 | Tubastatin A 0.035 | [1] -0.013 | defactinib 0.014 | [2] 0.01 | encorafenib -0.001 | [3] -0.013 | alisertib 0.022 | [4] 0.024 | gefitinib -0.013 | lapatinib -0.04 | pictilisib -0.008 | crizotinib 0.019 | [5] -0.011 | duvelisib 0.001 | gandotinib -0.004 | tozasertib -0.025 | doramapimod -0.027 | bafetinib -0.05 | [6] -0.007

VPS41 (UniProt P49754)
Chain of UniProt P49754 (P49754 whole entry, looked up): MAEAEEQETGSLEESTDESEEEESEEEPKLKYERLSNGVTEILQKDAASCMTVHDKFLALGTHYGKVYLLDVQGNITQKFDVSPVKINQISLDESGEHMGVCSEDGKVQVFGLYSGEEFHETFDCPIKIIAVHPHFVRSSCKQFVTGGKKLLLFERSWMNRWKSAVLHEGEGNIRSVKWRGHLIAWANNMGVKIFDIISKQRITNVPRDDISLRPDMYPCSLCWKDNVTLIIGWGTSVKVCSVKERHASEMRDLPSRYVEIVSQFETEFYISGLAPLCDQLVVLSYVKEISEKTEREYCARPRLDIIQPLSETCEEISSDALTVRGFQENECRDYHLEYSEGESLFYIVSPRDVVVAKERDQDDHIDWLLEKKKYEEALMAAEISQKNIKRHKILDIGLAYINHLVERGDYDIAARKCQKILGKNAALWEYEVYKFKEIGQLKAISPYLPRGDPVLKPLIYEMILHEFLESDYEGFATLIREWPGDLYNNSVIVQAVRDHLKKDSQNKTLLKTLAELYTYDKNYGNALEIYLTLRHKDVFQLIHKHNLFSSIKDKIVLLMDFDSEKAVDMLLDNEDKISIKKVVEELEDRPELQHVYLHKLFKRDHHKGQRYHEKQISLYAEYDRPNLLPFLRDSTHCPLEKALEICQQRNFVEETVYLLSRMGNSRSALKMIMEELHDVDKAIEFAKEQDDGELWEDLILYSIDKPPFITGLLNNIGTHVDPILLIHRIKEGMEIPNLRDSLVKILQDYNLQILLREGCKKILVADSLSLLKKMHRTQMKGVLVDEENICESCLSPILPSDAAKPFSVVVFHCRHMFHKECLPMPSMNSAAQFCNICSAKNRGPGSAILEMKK
inactive: alvocidib 0.068 | Tubastatin A -0.128 | [1] 0.03 | defactinib 0.006 | [2] -0.055 | encorafenib 0.019 | [3] -0.072 | alisertib -0.043 | [4] 0.006 | gefitinib -0.004 | lapatinib -0.018 | pictilisib -0.046 | crizotinib -0.011 | [5] 0.079 | duvelisib -0.021 | gandotinib -0.093 | tozasertib 0.047 | doramapimod 0.023 | bafetinib -0.021 | [6] -0.05

VCPIP1 (UniProt Q96JH7)
Chain of UniProt Q96JH7 (Q96JH7 whole entry, looked up): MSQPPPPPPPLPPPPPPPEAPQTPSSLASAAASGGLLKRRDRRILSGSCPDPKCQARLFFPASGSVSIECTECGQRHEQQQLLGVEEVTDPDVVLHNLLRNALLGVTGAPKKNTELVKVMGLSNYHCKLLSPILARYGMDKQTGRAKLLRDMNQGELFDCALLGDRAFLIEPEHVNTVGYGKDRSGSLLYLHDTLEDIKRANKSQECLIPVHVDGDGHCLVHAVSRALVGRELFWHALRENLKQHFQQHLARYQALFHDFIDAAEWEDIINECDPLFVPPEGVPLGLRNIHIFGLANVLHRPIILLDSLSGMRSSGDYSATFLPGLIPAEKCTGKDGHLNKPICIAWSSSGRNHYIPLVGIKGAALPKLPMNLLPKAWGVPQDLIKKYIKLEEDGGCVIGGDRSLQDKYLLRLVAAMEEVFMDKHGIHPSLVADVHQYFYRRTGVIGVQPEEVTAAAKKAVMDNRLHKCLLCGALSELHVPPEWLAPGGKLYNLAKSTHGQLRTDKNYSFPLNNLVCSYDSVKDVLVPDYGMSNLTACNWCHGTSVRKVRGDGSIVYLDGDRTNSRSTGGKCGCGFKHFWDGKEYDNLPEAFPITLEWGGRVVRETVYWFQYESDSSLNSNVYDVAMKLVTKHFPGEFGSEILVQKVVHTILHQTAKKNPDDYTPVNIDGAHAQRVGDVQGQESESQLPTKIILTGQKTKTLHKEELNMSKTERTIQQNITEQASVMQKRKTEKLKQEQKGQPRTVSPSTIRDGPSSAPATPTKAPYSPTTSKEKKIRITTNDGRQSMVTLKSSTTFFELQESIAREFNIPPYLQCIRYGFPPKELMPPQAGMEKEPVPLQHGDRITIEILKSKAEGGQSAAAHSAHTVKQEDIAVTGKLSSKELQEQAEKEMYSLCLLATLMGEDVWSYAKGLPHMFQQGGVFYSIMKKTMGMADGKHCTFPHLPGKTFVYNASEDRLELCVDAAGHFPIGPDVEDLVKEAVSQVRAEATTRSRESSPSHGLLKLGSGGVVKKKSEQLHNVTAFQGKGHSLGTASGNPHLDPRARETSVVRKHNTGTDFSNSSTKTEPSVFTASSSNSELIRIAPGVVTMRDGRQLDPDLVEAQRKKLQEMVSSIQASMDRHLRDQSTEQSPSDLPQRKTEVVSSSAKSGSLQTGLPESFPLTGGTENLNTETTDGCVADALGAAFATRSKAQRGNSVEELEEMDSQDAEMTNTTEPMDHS
inactive: alvocidib -0.049 | Tubastatin A -0.026 | [1] -0.01 | defactinib 0.022 | [2] 0.113 | encorafenib 0.005 | [3] 0.141 | alisertib 0.003 | [4] -0.006 | gefitinib -0.04 | lapatinib -0.061 | pictilisib -0.053 | crizotinib -0.052 | [5] -0.059 | duvelisib -0.002 | gandotinib -0.038 | tozasertib -0.028 | doramapimod 0.025 | bafetinib -0.043 | [6] 0.1

WDR7 (UniProt Q9Y4E6)
inactive: alvocidib -0.008 | Tubastatin A 0.008 | [1] 0 | defactinib -0.025 | [2] 0.026 | encorafenib 0.092 | [3] -0.055 | alisertib -0.007 | [4] -0.01 | gefitinib -0.025 | lapatinib -0.029 | pictilisib -0.037 | crizotinib -0.058 | [5] -0.076 | duvelisib -0.008 | gandotinib 0.014 | tozasertib -0.012 | doramapimod 0.043 | bafetinib -0.04 | [6] 0.085

USP9X (UniProt Q93008)
inactive: alvocidib -0.009 | Tubastatin A -0.114 | [1] 0.016 | defactinib 0.026 | [2] -0.04 | encorafenib 0.007 | [3] 0.023 | alisertib 0.016 | [4] 0.013 | gefitinib 0.002 | lapatinib -0.031 | pictilisib -0.027 | crizotinib -0.058 | [5] -0.015 | duvelisib -0.017 | gandotinib -0.127 | tozasertib 0.011 | doramapimod 0.004 | bafetinib -0.034 | [6] 0.027

ZMAT2 (UniProt Q96NC0)
Chain of UniProt Q96NC0 (Q96NC0 whole entry, looked up): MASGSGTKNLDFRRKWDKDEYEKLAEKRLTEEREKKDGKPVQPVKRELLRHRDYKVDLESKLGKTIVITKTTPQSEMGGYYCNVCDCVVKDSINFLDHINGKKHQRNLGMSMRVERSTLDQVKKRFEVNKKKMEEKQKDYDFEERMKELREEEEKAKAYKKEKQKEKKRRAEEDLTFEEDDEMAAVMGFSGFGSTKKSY
inactive: alvocidib -0.001 | Tubastatin A 0.053 | [1] -0.012 | defactinib -0.001 | [2] -0.037 | encorafenib -0.035 | [3] -0.014 | alisertib 0.009 | [4] 0.001 | gefitinib 0.013 | lapatinib 0.006 | pictilisib 0.003 | crizotinib -0.005 | [5] 0.02 | duvelisib -0.034 | gandotinib -0.035 | tozasertib -0.028 | doramapimod 0.042 | bafetinib 0.053 | [6] -0.043

VPS4A (UniProt Q9UN37)
Chain of UniProt Q9UN37 (Q9UN37 whole entry, looked up): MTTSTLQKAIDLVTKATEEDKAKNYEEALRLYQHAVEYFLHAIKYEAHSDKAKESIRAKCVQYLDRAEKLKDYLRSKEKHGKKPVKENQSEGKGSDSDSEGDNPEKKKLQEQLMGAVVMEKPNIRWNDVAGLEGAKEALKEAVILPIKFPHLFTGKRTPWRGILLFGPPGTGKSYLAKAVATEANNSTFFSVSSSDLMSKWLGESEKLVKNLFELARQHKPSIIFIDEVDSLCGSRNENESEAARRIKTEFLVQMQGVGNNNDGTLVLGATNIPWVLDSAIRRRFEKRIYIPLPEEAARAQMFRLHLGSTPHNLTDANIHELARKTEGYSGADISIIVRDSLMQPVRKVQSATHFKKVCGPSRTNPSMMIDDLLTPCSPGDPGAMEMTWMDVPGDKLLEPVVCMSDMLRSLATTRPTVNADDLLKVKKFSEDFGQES
inactive: alvocidib -0.004 | Tubastatin A -0.16 | [1] 0.025 | defactinib 0.01 | [2] -0.1 | encorafenib -0.004 | [3] 0.138 | alisertib 0 | [4] -0.004 | gefitinib -0.025 | lapatinib 0.003 | pictilisib -0.034 | crizotinib -0.034 | [5] -0.042 | duvelisib -0.012 | gandotinib -0.066 | tozasertib 0.007 | doramapimod 0.038 | bafetinib 0.004 | [6] 0.056

ZC3HC1 (UniProt Q86WB0)
inactive: alvocidib 0.049 | Tubastatin A -0.101 | [1] 0.018 | defactinib -0.015 | [2] 0.034 | encorafenib -0.001 | [3] 0.078 | alisertib 0.022 | [4] -0.013 | gefitinib 0.024 | lapatinib 0.042 | pictilisib 0.001 | crizotinib 0.023 | duvelisib 0.013 | gandotinib -0.082 | tozasertib -0.036 | doramapimod 0.025 | bafetinib -0.019 | [6] -0.094
active: [5] 0.222

ZFYVE19 (UniProt Q96K21)
Chain of UniProt Q96K21 (Q96K21 whole entry, looked up): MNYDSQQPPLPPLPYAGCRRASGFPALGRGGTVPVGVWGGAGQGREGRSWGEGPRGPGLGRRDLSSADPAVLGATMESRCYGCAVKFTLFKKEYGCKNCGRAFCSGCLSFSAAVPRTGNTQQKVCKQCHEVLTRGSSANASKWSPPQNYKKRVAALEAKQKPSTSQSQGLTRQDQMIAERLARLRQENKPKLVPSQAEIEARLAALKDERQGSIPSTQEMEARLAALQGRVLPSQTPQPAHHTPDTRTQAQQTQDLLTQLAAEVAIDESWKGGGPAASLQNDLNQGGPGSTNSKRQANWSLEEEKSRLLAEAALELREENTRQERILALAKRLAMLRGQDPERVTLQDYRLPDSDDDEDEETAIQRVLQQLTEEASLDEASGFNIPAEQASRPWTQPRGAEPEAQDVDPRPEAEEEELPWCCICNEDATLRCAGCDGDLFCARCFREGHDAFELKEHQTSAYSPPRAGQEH
inactive: alvocidib -0.141 | Tubastatin A 0.026 | [1] -0.037 | defactinib -0.002 | [2] 0.008 | encorafenib -0.001 | [3] -0.04 | alisertib 0.008 | [4] 0 | gefitinib 0.019 | lapatinib 0.042 | pictilisib 0.017 | crizotinib 0.007 | [5] -0.125 | duvelisib -0.005 | gandotinib 0.085 | tozasertib 0.046 | doramapimod -0.029 | bafetinib 0 | [6] 0.149

USP10 isoform 2 (UniProt Q14694)
Chain of UniProt Q14694 (Q14694 whole entry, looked up): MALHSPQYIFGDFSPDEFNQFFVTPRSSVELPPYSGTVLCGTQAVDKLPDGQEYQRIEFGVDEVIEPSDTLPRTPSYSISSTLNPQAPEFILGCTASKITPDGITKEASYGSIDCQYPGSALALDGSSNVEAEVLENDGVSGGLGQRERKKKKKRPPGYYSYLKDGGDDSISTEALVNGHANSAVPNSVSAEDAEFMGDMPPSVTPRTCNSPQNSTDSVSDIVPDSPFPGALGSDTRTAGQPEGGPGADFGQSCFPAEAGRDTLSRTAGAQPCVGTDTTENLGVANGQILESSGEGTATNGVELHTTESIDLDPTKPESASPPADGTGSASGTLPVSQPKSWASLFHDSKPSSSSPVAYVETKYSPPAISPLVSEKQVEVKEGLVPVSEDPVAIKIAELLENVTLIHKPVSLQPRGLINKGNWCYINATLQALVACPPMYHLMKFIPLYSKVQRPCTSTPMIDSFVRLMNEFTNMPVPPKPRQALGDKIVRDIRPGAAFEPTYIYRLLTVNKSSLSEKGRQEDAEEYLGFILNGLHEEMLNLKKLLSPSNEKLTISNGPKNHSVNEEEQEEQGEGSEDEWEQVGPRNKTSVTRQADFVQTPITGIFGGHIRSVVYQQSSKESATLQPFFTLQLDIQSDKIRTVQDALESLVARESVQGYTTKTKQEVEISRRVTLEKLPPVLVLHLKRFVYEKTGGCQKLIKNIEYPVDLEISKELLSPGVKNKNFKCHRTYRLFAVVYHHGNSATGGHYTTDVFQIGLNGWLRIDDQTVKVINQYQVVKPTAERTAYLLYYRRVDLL
inactive: alvocidib 0.006 | Tubastatin A -0.118 | [1] 0.015 | defactinib 0.017 | [2] 0.021 | encorafenib 0.019 | [3] 0.04 | alisertib 0.012 | [4] -0.009 | gefitinib -0.018 | lapatinib -0.01 | pictilisib -0.015 | crizotinib -0.03 | [5] -0.024 | duvelisib 0.009 | gandotinib -0.046 | tozasertib -0.014 | doramapimod -0.016 | bafetinib -0.014 | [6] 0.028

VAMP2 (UniProt P63027)
Chain of UniProt P63027 (P63027 whole entry, looked up): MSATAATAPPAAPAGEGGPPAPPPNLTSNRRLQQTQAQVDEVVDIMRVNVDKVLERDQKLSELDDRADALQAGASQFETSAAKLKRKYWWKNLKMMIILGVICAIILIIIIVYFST
inactive: alvocidib 0.019 | Tubastatin A 0.027 | [1] 0.035 | defactinib 0.112 | [2] -0.01 | encorafenib 0.05 | [3] -0.057 | alisertib 0.014 | [4] 0.001 | gefitinib 0.018 | lapatinib 0.045 | pictilisib -0.05 | crizotinib 0.105 | [5] 0.062 | duvelisib 0.051 | gandotinib -0.057 | tozasertib 0.074 | doramapimod -0.083 | bafetinib -0.002 | [6] -0.147

ZHX1 (UniProt Q9UKY1)
active: [5] -0.57 | gandotinib 0.475 | [6] 0.431
inactive: alvocidib -0.231 | Tubastatin A -0.194 | [1] 0 | defactinib 0.034 | [2] 0.251 | encorafenib 0.041 | [3] 0.044 | alisertib 0.013 | [4] 0.042 | gefitinib 0.012 | lapatinib 0.014 | pictilisib 0.003 | crizotinib 0.018 | duvelisib 0.038 | tozasertib -0.09 | doramapimod -0.013 | bafetinib -0.08

VRK2 (UniProt Q86Y07)
Chain of UniProt Q86Y07 (Q86Y07 whole entry, looked up): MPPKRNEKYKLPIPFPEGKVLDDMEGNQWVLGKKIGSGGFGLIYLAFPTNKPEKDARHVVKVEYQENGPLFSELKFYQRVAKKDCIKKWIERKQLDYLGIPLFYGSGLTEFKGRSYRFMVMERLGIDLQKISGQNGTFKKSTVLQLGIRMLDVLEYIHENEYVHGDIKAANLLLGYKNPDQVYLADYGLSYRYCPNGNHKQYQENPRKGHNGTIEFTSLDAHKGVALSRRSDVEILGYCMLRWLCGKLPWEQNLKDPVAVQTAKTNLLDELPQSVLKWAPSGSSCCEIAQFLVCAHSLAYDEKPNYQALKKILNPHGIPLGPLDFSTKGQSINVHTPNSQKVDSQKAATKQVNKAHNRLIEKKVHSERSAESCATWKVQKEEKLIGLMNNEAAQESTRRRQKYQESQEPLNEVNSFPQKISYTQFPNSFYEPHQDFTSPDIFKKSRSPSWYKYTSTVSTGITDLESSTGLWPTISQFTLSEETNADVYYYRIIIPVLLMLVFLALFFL
active: alvocidib 0.503 | [5] 0.353
inactive: Tubastatin A -0.017 | [1] 0.067 | defactinib 0.156 | [2] -0.044 | encorafenib -0.068 | [3] 0.032 | alisertib -0.033 | [4] 0.008 | gefitinib -0.08 | lapatinib 0.03 | pictilisib 0.002 | crizotinib -0.069 | duvelisib -0.016 | gandotinib -0.04 | tozasertib -0.026 | doramapimod -0.063 | bafetinib -0.03 | [6] 0.03

ZMYM4 (UniProt Q5VZL5)
inactive: alvocidib -0.071 | Tubastatin A -0.089 | [1] -0.015 | defactinib 0.096 | [2] 0.188 | encorafenib 0.063 | [3] 0.016 | alisertib -0.004 | [4] 0.004 | gefitinib 0.047 | lapatinib -0.022 | pictilisib 0.037 | crizotinib -0.009 | [5] -0.07 | duvelisib -0.007 | gandotinib 0.004 | tozasertib 0.028 | doramapimod 0.031 | bafetinib 0.008 | [6] 0.042

WRB (UniProt O00258)
Chain of UniProt O00258 (O00258 whole entry, looked up): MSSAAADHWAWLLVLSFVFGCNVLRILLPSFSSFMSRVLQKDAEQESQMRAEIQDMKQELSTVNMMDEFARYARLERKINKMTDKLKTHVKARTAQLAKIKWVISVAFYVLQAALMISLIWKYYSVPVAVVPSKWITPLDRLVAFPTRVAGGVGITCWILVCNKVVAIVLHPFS
inactive: alvocidib -0.022 | Tubastatin A 0.114 | [1] 0.029 | defactinib -0.003 | [2] 0.044 | encorafenib -0.067 | [3] 0.027 | alisertib -0.028 | [4] 0.022 | gefitinib 0.061 | lapatinib -0.067 | pictilisib -0.118 | crizotinib 0.034 | [5] -0.138 | duvelisib 0.006 | tozasertib -0.033 | doramapimod -0.074 | bafetinib -0.017 | [6] 0.339
active: gandotinib 0.348
